D1 agonist = Allosteric Agonists of the Human D1 Dopamine Receptor: qHTS; 1% of 360,000 active; D(1A) dopamine receptor (Homo sapiens), P21728; activation, % at 2 µM; HEK293 T-REx D1 cells, calcium flux, agonist mode; AID 504660, 2011
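Tetracycline-induced HEK293 TREx D1 cells, force-coupled to calcium signalling, were dye-loaded with a no-wash calcium kit. Compound was pin-added after a 10 s baseline. Fluorescence was read kinetically at 1 cycle/s for 180 s, with calcium rises flagged as agonism.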
D1 antagonist = Antagonist of Human D 1 Dopamine Receptor: qHTS; D(1A) dopamine receptor (Homo sapiens), P21728; HEK293 TREx D1 cells, calcium flux, dopamine EC80; active compounds read low; activity change, negative = inhibition, % at 10 µM; 3.2% of 360,000 active; in the data active = activity change below about -30%
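Cells carrying a force-coupled, tetracycline-inducible human D1 receptor report calcium flux. Each well gets a 10 s baseline, compound with 180 s monitoring, then an EC80 dopamine stimulus with a second 180 s kinetic read.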
TRHR agonist = qHTS for Small Molecule Agonists and Allosteric Enhancers of Human TRH Receptor: Primary Screen for Agonists | activation, % at 2 µM | TRHR cells, calcium flux fluo-8, FDSS agonist mode | AID 493084, 2011 | 0.18% of 360,000 active | Thyrotropin-releasing hormone receptor (Homo sapiens), P34981
Target sequence (P34981 whole entry, looked up): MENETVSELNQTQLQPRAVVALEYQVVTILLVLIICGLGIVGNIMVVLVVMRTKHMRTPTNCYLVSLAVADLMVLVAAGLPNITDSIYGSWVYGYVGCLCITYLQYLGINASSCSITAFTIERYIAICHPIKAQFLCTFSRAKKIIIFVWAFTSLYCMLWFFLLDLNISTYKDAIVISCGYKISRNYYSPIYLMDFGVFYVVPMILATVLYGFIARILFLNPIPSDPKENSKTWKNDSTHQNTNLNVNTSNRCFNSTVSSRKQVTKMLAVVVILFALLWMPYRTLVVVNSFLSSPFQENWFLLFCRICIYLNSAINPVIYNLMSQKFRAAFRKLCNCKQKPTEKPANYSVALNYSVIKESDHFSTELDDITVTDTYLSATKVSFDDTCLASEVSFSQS
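Agonist-mode FDSS calcium read (Ex 480/Em 530, 1 s cycles) in 1536-well TRHR cells with fluo-8 dye, after 10-cycle baseline and 23 nL compound addition; TRH at EC20 (10 nM final) added afterwards for the enhancer phase.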
D1 PAM = Potentiators of Human D1 Dopamine Receptor: qHTS | 0.036% of 360,000 active | potentiation, % at 10 µM | D(1A) dopamine receptor (Homo sapiens), P21728 | HEK293 TREx D1 cells, calcium flux, dopamine EC20 potentiation; in the data active = potentiation above about 30%
TRHR PAM = qHTS for Small Molecule Agonists and Allosteric Enhancers of Human TRH Receptor: Primary Screen for Enhancers; Thyrotropin-releasing hormone receptor (Homo sapiens), P34981; TRHR cells, fluo-8 calcium fluorescence, EC20 TRH enhancement; enhancement, % at 2 µM; 0.66% of 360,000 active; in the data active = enhancement above about 30%
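TRHR-expressing cells loaded with fluo-8 calcium dye were read kinetically (ex 480/em 530) during compound addition, then stimulated with an EC20 of TRH (10 nM final). Enhancement of the Gq-mediated intracellular calcium response was scored.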
Numbers stand for hits; – = inactive; · = no result shown; ! = not confirmed by another sample. Compounds with a hit are over-represented: about 4.7% of the library has one in this group of screens. Cut-off read from the data, not from the text of the source, unless noted: active = activation above about 30%; inactive = the rest.

SMILES | D1 agonist | D1 antagonist | TRHR agonist | D1 PAM | TRHR PAM
Cc1cc(Br)ccc1NC(=O)CNC(=O)c1ccc(-n2cncn2)c([N+](=O)[O-])c1 | – | – | – | – | –
C/C(Cn1cnc([N+](=O)[O-])n1)=N\NC(=O)c1ccccc1 | – | – | – | – | –
CN1C(=O)c2ccc(C(=O)NCc3ccc4c(c3)OCO4)cc2C1=O | – | -34 | – | – | –
Cc1ccccc1NS(=O)(=O)c1ccc2[nH]c(=O)[nH]c2c1 | – | – | – | – | 30
Cc1csc(SCC(=O)Nc2ccc(C)c(F)c2)n1 | – | -39.5 | – | – | –
CCOC(=O)c1cc(-c2ccccc2)n(CCCC(=O)Nc2ccc(C)c(Cl)c2)c1C | – | – | – | – | –
O=C(c1ccc(Cn2cc(Br)cn2)cc1)N1N=C(C(F)F)CC1(O)C(F)F (stereo not drawn) | 48 | – | – | – | –
CCc1c(C#N)sc(C(N)=O)c1CC | – | -58 | – | – | –
COc1cccc(NC(=O)Cc2c(O)c3ccccc3[nH]c2=O)c1 | – | – | – | – | 31
CCCCN(CC)CCNC(=O)CCn1cnc2onc(-c3ccc(F)cc3)c2c1=O | 32 | – | – | – | –
COc1ccc(OC)c(C2C=C(c3ccc(C)c(C)c3)Nc3nnnn32)c1 (stereo not drawn) | – | – | – | – | –
CCOC(=O)c1c(-c2ccc(OC)cc2)oc2ccc(OCc3ccccc3C)cc12 | – | – | – | – | –
CCOc1ccccc1NC(=O)Cn1cc(C(=O)c2ccc(Cl)cc2)c(=O)c2ccc(C)nc21 | – | – | – | – | –
CCc1cc2c(COC(=O)c3c(C)noc3C)cc(=O)oc2cc1O | – | – | – | – | 33.4
O=C(NNC(=O)C1CCCCC1)c1ccncc1 | – | – | – | · | –
FC(F)(F)c1ccccc1/C=N/n1c(COc2ccccc2)n[nH]c1=S | 38 | -36 | – | – | –
O=C(Nc1cc(Cl)cc(Cl)c1)c1ccc(F)c(S(=O)(=O)N2CCc3ccccc32)c1 | – | – | – | – | –
NC(=S)NNC(=O)C12CC3CC(CC(C3)C1)C2 | 185.4 | – | 31.7 | – | –
CCCN1CCc2c(sc(NC(=O)c3ccc(S(=O)(=O)N(C)c4ccccc4)cc3)c2C(N)=O)C1 | 132.9 | – | 62.7 | – | –
CCOC(=O)/C=C/C(=O)Nc1ccc(Oc2ccccc2)cc1 | – | -35.6 | – | – | –
CC1CCN(S(=O)(=O)c2cnc[nH]2)CC1 | – | – | – | – | –
Cc1cccc(C)c1NC(=O)CN(C)C(C)C(=O)NCC(=O)Nc1ccc(F)c(F)c1F (stereo not drawn) | – | – | – | – | –
CCCC[C@]12Cc3cc(C#N)ccc3C(O1)c1c(cc(C)n(Cc3ccccc3)c1=O)O2 | – | – | – | – | –
CCOc1cccc(C2c3[nH]c4ccccc4c3CCN2C(=O)Cc2cccc(OCC)c2OCC)c1 (stereo not drawn) | – | – | – | – | –
CCCSc1nnc(NC(=O)c2nc(SC)ncc2Cl)s1 | – | -36 | – | – | –
SMILES | D1 agonist | D1 antagonist | TRHR agonist | D1 PAM | TRHR PAM
CCOC(=O)c1cccc(NC(=O)N2Cc3ccccc3Oc3ncccc32)c1 | – | – | – | – | –
Cc1ccc(-c2cc(NC(=O)C(C)Oc3ccc(C)c(C)c3)on2)cc1 (stereo not drawn) | – | – | – | – | –
Cn1nc(C(=O)NC2CCCC2)c2ccccc2c1=O | – | – | – | – | –
O=C(COc1ccc(Cl)cc1)NCc1ccccc1 | – | – | – | – | –
C/C(O)=c1/cnc2nc3ccccc3n2c1=O | – | -44 | – | – | –
O=[N+]([O-])c1cc(-c2ccc(/C=N/n3cnnc3)o2)ccc1Cl | – | – | – | – | –
O=C(CCNC(=O)c1ccc(Br)cc1)NCC1COc2ccccc2O1 (stereo not drawn) | – | -41 | – | – | –
COc1ccc(-n2c(=O)c(NC(=O)c3ccccc3)c3n(c2=S)CCCCC3)cc1 | – | -31 | – | – | –
Cc1[nH][nH]c(=O)c1C(c1c(C)[nH][nH]c1=O)c1cn(Cc2ccc(F)cc2)c2ccccc12 | – | -32 | – | – | –
O=C(Nc1ccc(Cl)cc1)Nc1nc(-c2sccc2Br)cs1 | – | – | – | – | –
O=C(C1CCN(S(=O)(=O)Cc2ccccc2)CC1)N1CCN(c2ccccc2)CC1 | – | -60.7 | – | – | –
CCN1CCOC(=O)C1CC(=O)Nc1cc(Cl)ccc1OC (stereo not drawn) | – | – | – | – | –
Cc1oc(-c2ccccc2)cc1C(=O)NC1CCN(Cc2ccccc2)CC1 | – | -85 | – | – | –
CC(=O)Nc1nonc1-c1nnc(SCC(=O)Nc2ccc(C)c(Cl)c2)n1-c1ccccc1 | – | – | – | – | –
COc1ccc(Cl)cc1NC(=O)Cn1cc(C(=O)c2ccncc2)c(=O)c2cc(C)ccc21 | – | – | – | – | –
COC(=O)C(NC(=O)CCc1c(C)nc2c(-c3ccccc3)c(C)nn2c1C)C(C)C (stereo not drawn) | – | – | – | – | –
Oc1c(C=Nc2ccccc2)sc2ccccc12 | – | – | – | – | –
CN1CCN(C(=O)c2ccc(COc3ccc(Cl)cc3Cl)cc2)CC1 | – | -55 | – | – | –
Cc1ccc(C)c(C2=CSC3=NS(=O)(=O)CCN23)c1 | – | – | – | – | –
Cc1cc(OC(C)C(=O)N(Cc2ccco2)Cc2ccco2)cc(C)c1Cl (stereo not drawn) | – | – | – | – | –
Cc1ccc(-n2nc3c(c2NC(=O)c2ccc4c(c2)OCO4)CS(=O)C3)c(C)c1 (stereo not drawn) | – | -52 | – | – | –
Cc1ccc(S(=O)(=O)NC2CC(=O)N(c3ccc4c(c3)OCCO4)C2)cc1 (stereo not drawn) | – | – | – | – | –
CCc1ccc(NC(=O)C2CCCN(c3nn4cc(-c5ccc(OC)cc5)nc4s3)C2)cc1 (stereo not drawn) | – | – | – | – | –
N#Cc1c([N+](=O)[O-])cc([N+](=O)[O-])cc1S(=O)(=O)Cc1ccccc1 | – | -35 | – | – | –
CC(=O)c1c(C)n(-c2cccc(Cl)c2)c2ccc(O)cc12 | – | – | – | – | –
SMILES | D1 agonist | D1 antagonist | TRHR agonist | D1 PAM | TRHR PAM
COc1ccc(S(=O)(=O)N(C)c2ccc(C(=O)Nc3cccnc3)cc2)cc1 | – | -33 | – | – | –
O=C(CCCOc1ccc(Cl)cc1Cl)N1CCc2ccccc2C1 | 33 | – | – | – | –
C/C(=N\OCC(=O)OCC(=O)N(C)c1ccccc1)c1ccc2c(c1)OCO2 | – | – | – | – | –
Cc1cc(S(=O)(=O)NC2CCCCC2)c(C)s1 | – | -30.4 | – | – | –
COC(=O)c1ccccc1NC(=O)COC(=O)CO/N=C(\C)c1ccc2c(c1)OCO2 | – | -31 | – | – | –
O=C1NC2(NN1c1ccccc1)C1CC3CC(C1)CC2C3 (stereo not drawn) | 43 | – | – | – | –

From PubChem
